This is an account of results in PubChem BioAssay (Tox21).

Experiment [1] concerns the target Cytochrome P450 2D6 (Homo sapiens) (UniProt P10635). The experiment in a line: Cytochrome P450 Family 2 Subfamily D Member 6 (CYP2D6) small molecule antagonists: luciferase reporter qHTS assay (AID 1671196). Also: nearly all actives have a fitted effect of over 50% in size. Also: potency is read from the fitted curve at half-maximal effect. The method, boiled down: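 Room-temperature luminescent CYP2D6 activity assay: compound preincubated 10 min with enzyme–substrate mix, NADPH-initiated reaction 1 h, detection reagent 20 min before reading.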
A general note: In a reporter assay the amount or activity of a reporter protein is the signal.

Experiment [2] deals with Cytochrome P450 2C19 (Homo sapiens) (UniProt P33261). The experiment in a line: Cytochrome P450 Family 2 Subfamily C Member 19 (CYP2C19) small molecule antagonists: luciferase reporter qHTS assay (AID 1671197). Also: nearly all actives have a fitted effect of over 65% in size. Also: potency is read from the fitted curve at half-maximal effect. In short, it runs like this: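 Quantitative high-throughput screen of the Tox21 library using CYP2C19 with proluciferin substrate. Reaction: NADPH regeneration, 37C, 1 h, after 10 min compound preincubation at room temperature. Readout: luminescence.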
Sequence of Cytochrome P450 2C19 (Homo sapiens) (P33261 whole entry, looked up): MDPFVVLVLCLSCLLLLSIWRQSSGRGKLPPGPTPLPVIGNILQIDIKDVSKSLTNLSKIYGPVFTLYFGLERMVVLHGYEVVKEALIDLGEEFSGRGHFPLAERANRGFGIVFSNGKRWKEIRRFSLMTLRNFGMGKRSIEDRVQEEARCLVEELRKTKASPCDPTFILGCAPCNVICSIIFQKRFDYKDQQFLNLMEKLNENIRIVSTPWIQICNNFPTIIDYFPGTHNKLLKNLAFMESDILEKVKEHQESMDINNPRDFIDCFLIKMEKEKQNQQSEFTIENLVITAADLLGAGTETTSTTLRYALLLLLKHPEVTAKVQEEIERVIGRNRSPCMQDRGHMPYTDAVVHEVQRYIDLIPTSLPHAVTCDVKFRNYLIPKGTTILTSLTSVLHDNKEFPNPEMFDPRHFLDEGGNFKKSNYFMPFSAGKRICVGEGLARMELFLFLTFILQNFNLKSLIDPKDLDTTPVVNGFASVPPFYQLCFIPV

Experiment [3] concerns the target Cytochrome P450 2C9 (Homo sapiens) (UniProt P11712). The experiment in a line: Cytochrome P450 Family 2 Subfamily C Member 9 (CYP2C9) small molecule antagonists: luciferase reporter qHTS assay (AID 1671198). Also: nearly all actives have a fitted effect of over 50% in size. Also: potency is read from the fitted curve at half-maximal effect. The method, boiled down: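 CYP2C9 activity was measured with a P450-Glo proluciferin substrate. Enzyme–substrate mix was held with compound for 10 min at room temperature, then NADPH regeneration solution was added for 1 h at 37C. Luciferin product was read as luminescence.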

For experiment [4], the target named is Cytochrome P450 1A2 (Homo sapiens) (UniProt P05177). Briefly: Cytochrome P450 Family 1 Subfamily A Member 2 (CYP1A2) small molecule antagonists: luciferase reporter qHTS assay (AID 1671199). Also: nearly all actives have a fitted effect of over 50% in size. Also: potency is read from the fitted curve at half-maximal effect. In short, it runs like this: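 Room-temperature CYP1A2 reaction with proluciferin substrate: compounds added from DMSO, 10 min preincubation, NADPH regeneration for 1 h. Luciferin detection reagent then added; luminescence recorded as RLU.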
Sequence of Cytochrome P450 1A2 (Homo sapiens) (P05177 whole entry, looked up): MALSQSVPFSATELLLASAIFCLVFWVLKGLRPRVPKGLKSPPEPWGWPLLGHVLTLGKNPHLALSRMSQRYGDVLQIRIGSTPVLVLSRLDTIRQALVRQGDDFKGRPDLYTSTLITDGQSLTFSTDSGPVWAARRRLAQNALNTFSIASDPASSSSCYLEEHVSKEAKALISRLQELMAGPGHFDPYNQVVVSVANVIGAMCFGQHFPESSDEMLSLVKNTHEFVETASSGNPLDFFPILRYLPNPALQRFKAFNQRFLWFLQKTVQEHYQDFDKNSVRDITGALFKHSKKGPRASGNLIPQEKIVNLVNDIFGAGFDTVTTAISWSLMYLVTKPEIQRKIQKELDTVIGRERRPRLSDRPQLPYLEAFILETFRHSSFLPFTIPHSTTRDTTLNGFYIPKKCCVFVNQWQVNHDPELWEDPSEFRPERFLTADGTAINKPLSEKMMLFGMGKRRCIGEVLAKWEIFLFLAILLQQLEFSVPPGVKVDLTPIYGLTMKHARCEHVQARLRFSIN

The target of experiment [5] is Voltage-gated inwardly rectifying potassium channel KCNH2 (Homo sapiens) (UniProt Q12809). Briefly: Human Ether-a-go-go-Related Gene (hERG) channel small molecule antagonists: fluorescence cell-based qHTS assay (AID 1671200).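 Also: hERG-expressing U2OS cells given a thallium stimulus after FluxOR II dye loading; series mostly up to about 77 µM; nearly all actives have a fitted effect of over 50% in size.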 In short, it runs like this:
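Kinetic two-minute fluorescence traces, sampled at 1 s, were collected following thallium stimulus of U2OS cells (1000 per well) that had been cultured overnight at 37 C and loaded with FluxOR II.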
On the technique in general: hERG is a cardiac potassium channel; its block is linked to QT prolongation.

In experiment [6] the target is Cytochrome P450 3A4 (Homo sapiens) (UniProt P08684). The experiment in a line: Cytochrome P450 Family 3 Subfamily A Member 4 (CYP3A4) small molecule antagonists: luciferase reporter qHTS assay (AID 1671201). The method, boiled down:
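Proluciferin-to-luciferin conversion by CYP3A4, NADPH-regenerated, 1 h RT; luminescence read as RLU. Ketoconazole as control.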

“And” between values parts separate entries of the source, which are not always exact repeats. Equal entries are not always repeated. Records with an inconclusive call do not appear. More than one record can exist for a structure, and the calls need not agree. The source made the active and inactive calls. Calls follow the shape of the dose curve; as a rule, active = well fitted curve in the direction sought with a large enough effect in the repeat runs; inconclusive = weak or mixed curves; inactive = no such curve, though single readings can be large; an effect the other way counts as inactive or inconclusive.

Sequence of Cytochrome P450 2C9 (Homo sapiens) (P11712 whole entry, looked up): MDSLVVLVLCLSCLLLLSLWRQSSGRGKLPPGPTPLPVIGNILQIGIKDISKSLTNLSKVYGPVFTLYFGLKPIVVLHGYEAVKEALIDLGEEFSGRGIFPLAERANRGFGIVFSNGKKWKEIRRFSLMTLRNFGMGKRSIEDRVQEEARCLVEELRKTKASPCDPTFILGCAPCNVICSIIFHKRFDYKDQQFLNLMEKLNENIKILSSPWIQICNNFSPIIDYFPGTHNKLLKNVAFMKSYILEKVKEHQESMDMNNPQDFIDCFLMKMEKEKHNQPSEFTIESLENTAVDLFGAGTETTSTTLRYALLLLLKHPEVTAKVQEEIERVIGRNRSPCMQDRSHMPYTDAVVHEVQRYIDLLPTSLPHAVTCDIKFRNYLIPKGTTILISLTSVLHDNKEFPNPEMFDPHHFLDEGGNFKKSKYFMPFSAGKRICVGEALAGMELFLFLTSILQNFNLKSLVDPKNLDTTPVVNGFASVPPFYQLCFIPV
Sequence of Cytochrome P450 3A4 (Homo sapiens) (P08684 whole entry, looked up): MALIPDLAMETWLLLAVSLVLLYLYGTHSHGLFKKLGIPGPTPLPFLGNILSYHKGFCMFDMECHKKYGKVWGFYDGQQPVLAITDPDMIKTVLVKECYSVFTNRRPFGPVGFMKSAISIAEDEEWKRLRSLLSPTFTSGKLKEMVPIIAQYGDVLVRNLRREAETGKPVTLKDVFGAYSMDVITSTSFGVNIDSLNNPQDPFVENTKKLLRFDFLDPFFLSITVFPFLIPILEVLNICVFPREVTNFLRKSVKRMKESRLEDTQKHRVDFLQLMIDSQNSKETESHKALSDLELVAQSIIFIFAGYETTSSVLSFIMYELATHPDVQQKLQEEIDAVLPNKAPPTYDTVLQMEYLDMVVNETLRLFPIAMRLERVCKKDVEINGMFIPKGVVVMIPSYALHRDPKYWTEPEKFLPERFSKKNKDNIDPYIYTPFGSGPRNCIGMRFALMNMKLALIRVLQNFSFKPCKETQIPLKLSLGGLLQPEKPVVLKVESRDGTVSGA
Sequence of Voltage-gated inwardly rectifying potassium channel KCNH2 (Homo sapiens) (Q12809 whole entry, looked up): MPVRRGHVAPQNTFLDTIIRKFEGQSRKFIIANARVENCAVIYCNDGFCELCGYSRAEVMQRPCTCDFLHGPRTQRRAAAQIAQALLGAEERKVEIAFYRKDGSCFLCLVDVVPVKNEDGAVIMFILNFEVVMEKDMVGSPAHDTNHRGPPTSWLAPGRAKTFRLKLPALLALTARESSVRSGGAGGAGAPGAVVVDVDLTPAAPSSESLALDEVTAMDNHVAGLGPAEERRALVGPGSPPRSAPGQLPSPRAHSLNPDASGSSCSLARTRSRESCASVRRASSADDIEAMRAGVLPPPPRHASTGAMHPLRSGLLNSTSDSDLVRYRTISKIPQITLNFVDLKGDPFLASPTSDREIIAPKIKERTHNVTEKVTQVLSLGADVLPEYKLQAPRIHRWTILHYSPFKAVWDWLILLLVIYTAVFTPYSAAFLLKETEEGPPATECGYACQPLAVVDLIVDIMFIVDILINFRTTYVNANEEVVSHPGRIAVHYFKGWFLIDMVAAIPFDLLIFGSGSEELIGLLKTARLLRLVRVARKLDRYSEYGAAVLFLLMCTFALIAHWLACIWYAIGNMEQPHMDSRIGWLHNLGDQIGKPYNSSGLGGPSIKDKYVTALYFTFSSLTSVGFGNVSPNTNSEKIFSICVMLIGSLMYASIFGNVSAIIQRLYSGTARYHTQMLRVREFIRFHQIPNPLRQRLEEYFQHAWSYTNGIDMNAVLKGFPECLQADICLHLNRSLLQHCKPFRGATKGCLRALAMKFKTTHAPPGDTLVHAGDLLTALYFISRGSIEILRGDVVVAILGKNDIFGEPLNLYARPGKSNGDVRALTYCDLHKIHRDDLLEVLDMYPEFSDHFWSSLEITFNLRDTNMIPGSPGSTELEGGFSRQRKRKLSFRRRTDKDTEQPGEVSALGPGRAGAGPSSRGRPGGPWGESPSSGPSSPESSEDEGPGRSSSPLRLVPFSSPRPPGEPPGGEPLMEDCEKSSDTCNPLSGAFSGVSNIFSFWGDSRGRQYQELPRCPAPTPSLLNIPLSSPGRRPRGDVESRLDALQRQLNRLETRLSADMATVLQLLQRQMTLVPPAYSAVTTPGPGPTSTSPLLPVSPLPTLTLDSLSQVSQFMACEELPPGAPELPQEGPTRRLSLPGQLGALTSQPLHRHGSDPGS
Sequence of Cytochrome P450 2D6 (Homo sapiens) (P10635 whole entry, looked up): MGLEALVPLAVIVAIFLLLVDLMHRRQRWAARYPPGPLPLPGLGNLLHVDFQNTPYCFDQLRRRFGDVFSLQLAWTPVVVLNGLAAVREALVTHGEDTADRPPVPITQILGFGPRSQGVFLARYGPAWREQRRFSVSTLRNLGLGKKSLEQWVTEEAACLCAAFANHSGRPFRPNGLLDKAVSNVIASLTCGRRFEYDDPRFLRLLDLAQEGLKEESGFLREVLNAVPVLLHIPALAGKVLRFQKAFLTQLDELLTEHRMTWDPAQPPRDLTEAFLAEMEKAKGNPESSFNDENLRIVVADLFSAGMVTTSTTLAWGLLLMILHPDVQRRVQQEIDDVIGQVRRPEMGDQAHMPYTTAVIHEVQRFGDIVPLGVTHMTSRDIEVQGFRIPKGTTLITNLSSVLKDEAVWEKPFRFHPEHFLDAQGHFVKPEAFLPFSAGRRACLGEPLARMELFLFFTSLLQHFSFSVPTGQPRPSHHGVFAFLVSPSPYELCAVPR

For the compound `CCC1(c2ccccc2)C(=O)NCNC1=O`, the Potency result in experiment [1], in experiment [2], in experiment [3], in experiment [4] and in experiment [6] was “inactive” each time. For the same compound, the compound was classed as inactive in experiment [5].

For the compound `CCCCCCCCCCCCCCCC(=O)O`, the Potency result in experiment [1], in experiment [3] and in experiment [6] was “inactive” in each case. Moreover, in experiment [4], the Potency is 39.9 µM (active) and inactive. In addition, in experiment [5], the result was inactive.

Take `NNC(=O)c1ccncc1`: the Potency in experiment [1] was 40 µM (active) and inactive; in experiment [3] it was 35.7 µM (active) and 13.3 µM (active); in experiment [4], 40 µM (active) and 26.5 µM (active) and 27.5 µM (active). Moreover, in experiment [5], the compound was called inactive.

For the compound `CCCC(CCC)C(=O)O`, the Potency entry in experiment [1] and in experiment [6] was “inactive” each time. Also, the Potency in experiment [3] was 79.6 µM (active) and inactive; in experiment [4], 5.62 µM (active) and inactive. Further, the result in experiment [5] was inactive.

As to `O=C(O)CCCCC(=O)O`, the Potency result in experiment [1], in experiment [2], in experiment [3], in experiment [4] and in experiment [6] was “inactive” each time. Further, in experiment [5], the result was inactive.

On to `O=C(O)CCCCCCCC(=O)O`, for which the Potency entry in experiment [1], in experiment [2], in experiment [4] and in experiment [6] was “inactive” in each case. The call in experiment [5] was inactive.

Regarding `O=C1CN(/N=C/c2ccc([N+](=O)[O-])o2)C(=O)N1`, the Potency entry in experiment [1], in experiment [3], in experiment [4] and in experiment [6] was “inactive” throughout. The Potency in experiment [2] is 79.4 µM (active) and inactive. Further, the result in experiment [5] was inactive.

`CCCCC1C(=O)N(c2ccccc2)N(c2ccccc2)C1=O`: the Potency entry in experiment [1] and in experiment [4] was “inactive” each time. In addition, the Potency in experiment [3] was 9.96 µM (active) and 31.7 µM (active) and 17.4 µM (active). The outcome in experiment [5] was inactive.

As to `Nc1ccc(S(=O)(=O)Nc2nccs2)cc1`, the Potency result in experiment [1], in experiment [3], in experiment [4] and in experiment [6] was “inactive” throughout. Further, the compound was called inactive in experiment [5].

`Nc1ccc(C(=O)O)cc1`: the Potency entry in experiment [1], in experiment [2], in experiment [3], in experiment [4] and in experiment [6] was “inactive” each time. In addition, the call in experiment [5] was inactive.
